The campaign covered roughly 63,000 compounds. About 1,100 (1.7%) were called active. The list comes from a sample in which actives are over-represented; it also holds similar structures and randomly drawn compounds. Potency and affinity values are given separately. Values without a mark were called inactive. Rule as the data show it: active = cytotoxicity above about 50%; inactive = the rest.

A short description of the test: HPDE-C7 pancreatic duct cell viability loss – fluorescence, HTS (AID 430).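 Also: cells exposed to compound for 48 hours before viability readout; 0% = vehicle and 100% = reference cytotoxic drug.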 Particulars: HPDE-C7 pancreatic duct cells viability, at 10 µM, active compounds read high.
On to `COC(=O)c1ccc(NC(=O)CCN2CCN(c3ccccc3)CC2)cc1`, for which the cytotoxicity is 37.6%.

Regarding `Cc1cc(C(=O)CN2C(=O)c3ccccc3C2=O)c(C)n1C1CC1`, the cytotoxicity was 6.6%.

Take `COc1ccc(-c2nc(N)ncc2-c2csc(C)n2)c(O)c1`: the cytotoxicity was -25%.

With `Cc1ccc2[nH]c(=O)c(CN(CCc3ccccc3)C(=O)N3CCOCC3)cc2c1`, the cytotoxicity was 5.9%.

Turning to `COc1cccc(CC(NC(C)=O)C(=O)NC2CCN(c3nc(C)cc(C)c3C#N)CC2)c1` (stereo not drawn), the cytotoxicity was 8.9%.

In the case of `Cc1cccc(NC(=O)N2CCC(NC(=O)c3ccccc3C)CC2)c1`, the cytotoxicity is 2.1%.

As to `CCCCOc1ccc(S(=O)(=O)Nc2cc(OC)ccc2OC)cc1`, the cytotoxicity is 31.3%.

Take `Cc1ccc(/C(O)=C2\C(=O)C(=O)N(c3cc(C)on3)C2c2cccc(Cl)c2)cc1` (stereo not drawn): the cytotoxicity is 51.8% (active).

For the compound `CC(C)COC(=O)C(C#N)c1nc2ccccc2nc1N1CCN(Cc2ccccc2)CC1` (stereo not drawn), the cytotoxicity was -14%.

With `Cc1cccc(OCCC(=O)Nc2ccc(S(=O)(=O)N3CCCC3)cc2)c1`, the cytotoxicity is -7%.

As to `Cc1nc(C)c(-c2csc(NCc3ccco3)n2)s1`, the cytotoxicity was -21.6%.

Take `CCOc1ccc(N(CC(=O)NC(C)(C)C)S(=O)(=O)c2c(C)noc2C)cc1`: the cytotoxicity was -7.4%.

For the compound `O=C(Nc1cc(C(F)(F)F)ccc1N1CCOCC1)c1c(F)c(F)c(F)c(F)c1F`, the cytotoxicity is 51% (active).

For the compound `CCS(=O)(=O)n1nc(-c2ccccc2)cc1N`, the cytotoxicity was 1%.

`CC(C)CCNc1nc2c(c(=O)n(Cc3cccc(F)c3)c(=O)n2C)n1C`: the cytotoxicity was 35.2%.

As for `Clc1ccccc1Cn1nnc2c(N3CCCC3)ncnc21`, the cytotoxicity is 5%.

For `CC(C)n1nc(C(=O)Nc2nc3ccc(S(C)(=O)=O)cc3s2)c2ccccc2c1=O`, the cytotoxicity was 54.4% (active).

On to `Cc1ccc(-c2nnn(CCC(=O)N3CCCCC3C)n2)cc1` (stereo not drawn), for which the cytotoxicity is -5.2%.

`Fc1cccc2sc(Nc3nnc(-c4ccccc4)o3)nc12`: the cytotoxicity is 53.3% (active).

For `CN(C)Cc1c(O)ccc2occ(C(=O)c3ccccc3)c12`, the cytotoxicity is 6.4%.

`O=C(c1cc2ccccc2cc1OCC(O)CN1CCCCC1)N1CCCCC1` (stereo not drawn): the cytotoxicity was -0.7%.

With `O=C1CC(O)(C(F)(F)F)Oc2c1ccc1ccccc21` (stereo not drawn), the cytotoxicity is 82.3% (active).

`CC(=O)OCC1OC(n2ccc(=O)[nH]c2=O)C(O)C1O` (stereo not drawn): the cytotoxicity is -11.3%.

With `CCOc1ccccc1C1NC(=O)NC(C)=C1C(=O)OC1CCCCC1` (stereo not drawn), the cytotoxicity was 1.9%.

Regarding `CCCSc1nnc2n(Cc3ccccc3)c(=O)c3c4c(sc3n12)CCC4`, the cytotoxicity was 52.7% (active).

Take `CCOC(=O)Cn1cnc2c(C#N)c3n(c2c1=O)CCCCC3`: the cytotoxicity was -8.7%.

With `CC(=O)N1CCN(CC(=O)Nc2c(Cl)cc(Cl)cc2Cl)CC1`, the cytotoxicity was 0%.

On to `CCc1nccn1S(=O)(=O)c1ccc(C)c(C)c1`, for which the cytotoxicity is 2.1%.

Consider `Cc1nn(-c2ccccc2)c(N2CCCC2)c1/C=N/n1cnc2scc(-c3ccccc3)c2c1=O`, for which the cytotoxicity is 24.5%.

As for `CCn1ncc(C2=NOC(C(=O)NCCc3ccccc3)C2)c1C` (stereo not drawn), the cytotoxicity was -13.2%.

For the compound `COC(=O)c1cccc(S(=O)(=O)N2CCN(c3nc4ccccc4s3)CC2)c1`, the cytotoxicity is -5.4%.

In the case of `CCOC(=O)c1c(NC(C)=O)sc2c(O)cccc12`, the cytotoxicity is 21.8%.

For the compound `Cc1ccc(C)c(C(=O)CSc2n[nH]c(C(C)C)n2)c1`, the cytotoxicity was -7.1%.

For the compound `O=C(COC(=O)CCC(=O)c1ccc2c(c1)OCCO2)NCc1ccc2c(c1)OCO2`, the cytotoxicity was -8.4%.

As to `C=C(C)COc1ccc(-c2nc(N)nc(C)c2Oc2ccccc2OC)c(O)c1`, the cytotoxicity is -1.3%.

For the compound `C(=C\c1ccccc1)/CSc1nnc(-c2ccccn2)n1Cc1ccco1`, the cytotoxicity is 33.9%.

`O=C(Oc1c(Cl)cc(Cl)c2cccnc12)N1CCCCC1`: the cytotoxicity was -1.1%.

On to `CCN1CCN(C(=O)C2CCN(Cc3nc(-c4cccc(Cl)c4)oc3C)CC2)CC1`, for which the cytotoxicity is 9.2%.

Take `CC(=NCC1CCNCC1)C1=C(O)CC(C)(C)CC1=O`: the cytotoxicity was -8.1%.

Turning to `Cc1ccc(S(=O)(=O)NC(=O)Nn2c(C)nnc2C)cc1`, the cytotoxicity was -7.7%.

For `Cc1cccc2cc(C#N)c(SCC(=O)N3CCC(C)CC3)nc12`, the cytotoxicity was 8.5%.

Take `O=C(Cc1cccs1)N1CCCC(c2nc3c(nnn3Cc3ccc(F)cc3)c(=O)[nH]2)C1` (stereo not drawn): the cytotoxicity is 3.7%.

As for `COC(=O)CSc1ncnc2c1sc1nc(-c3ccco3)c3c(c12)CC(C)(C)OC3`, the cytotoxicity is 15%.

Consider `Cn1c(=O)c2c(nc(N3CCCCCC3)n2CC(O)COc2ccccc2)n(C)c1=O` (stereo not drawn), for which the cytotoxicity is 3.5%.

With `Cc1cccc(NC(=O)C2CCN(S(=O)(=O)c3c(C)nn(C)c3C)CC2)n1`, the cytotoxicity was 1.6%.

`[O-][N+]12CCN(CC1)c1ccccc12`: the cytotoxicity was -14.6%.

With `CCOC(=O)N1CCN(C(=O)CSc2nnc(-c3cccc(OC)c3)o2)CC1`, the cytotoxicity is -7.7%.

For `COc1cc(NC(=O)c2cnn3c(C)cc(C)nc23)c(OC)cc1Cl`, the cytotoxicity was 12.9%.

In the case of `Cc1cc(C(=O)Nc2sc3c(c2C#N)CCCC3)no1`, the cytotoxicity was -1.6%.

Turning to `Cc1c(Cl)cccc1NC(=O)Cn1cccc1`, the cytotoxicity was 3.2%.

Turning to `CCSc1nnc(NC(=O)CN(C)S(=O)(=O)c2ccc(F)cc2)s1`, the cytotoxicity is -4.8%.

Turning to `CCc1ccc(C2CC(=O)N3CN(c4ccccc4)CSC3=C2C#N)cc1` (stereo not drawn), the cytotoxicity is -1.3%.

On to `CCOC(=O)C1CCCN(Cc2ccc(OC)cc2OC)C1` (stereo not drawn), for which the cytotoxicity is 8.6%.

As for `Cc1csc(C(C#N)C(=O)c2ccncc2)n1` (stereo not drawn), the cytotoxicity was -11%.

On to `CC(=O)O[C@H]1C(=O)[C@]2(C)[C@H]([C@H](OC(=O)c3ccccc3)[C@]3(O)C[C@H](OC(=O)[C@H](O)[C@@H](NC(=O)c4ccccc4)c4ccccc4)C(C)=C1C3(C)C)[C@]1(OC(C)=O)CO[C@@H]1C[C@@H]2O`, for which the cytotoxicity was 72% (active).

In the case of `Cn1c(=O)c(-c2ccccc2)nn2c3ccccc3nc12`, the cytotoxicity is -4.7%.

`Cc1nc(NC(=O)c2ccccc2)sc1-c1csc(N)n1`: the cytotoxicity is 39.2%.

For `COc1ccccc1Oc1ccc(S(=O)(=O)Nc2cccnc2)cc1`, the cytotoxicity was 51.5% (active).

On to `COc1cccc(N2CCN(CC(=O)Nc3nnc(-c4ccccc4)s3)CC2)c1`, for which the cytotoxicity was 21.2%.

`COc1ccc(C(=O)CSc2nnc(-c3ccccc3)o2)cc1`: the cytotoxicity is -13.3%.

Turning to `CCOc1ccc(C2N(c3cc(Cl)ccc3OC)C(=O)C3CCCN32)cc1OC` (stereo not drawn), the cytotoxicity is -15.6%.

Consider `COc1ccccc1-n1c(SCC(=O)NC(C)(C)C)nnc1-c1ccco1`, for which the cytotoxicity is 3.2%.

For the compound `O=C(Cc1cccs1)Nc1nc(-c2ccccc2)cs1`, the cytotoxicity was -35.2%.

As to `COc1ccccc1CN1C(=O)[C@@H]2C(CCC(N)=O)NC3(C(=O)Nc4c3ccc(Cl)c4C)[C@@H]2C1=O` (stereo partly drawn), the cytotoxicity was -5.3%.

Turning to `Cc1csc(NC(=O)CSc2nc(C)nc3c2c(=O)n(C)c(=O)n3C)n1`, the cytotoxicity was -1.2%.

For the compound `CC(C)c1ccc(Nc2nc(NCc3ccco3)nc(N3CCOCC3)n2)cc1`, the cytotoxicity is 27.5%.

Take `COCCCn1c(=S)[nH]c2ccc(N3CCOCC3)cc2c1=O`: the cytotoxicity was -10.8%.

On to `CCc1ccc2c(COn3nnc4ccc(S(=O)(=O)N(C)C)cc43)cc(=O)oc2c1`, for which the cytotoxicity is 59.1% (active).

With `CCn1c(N2CCC(Cc3ccccc3)CC2)nc2c1c(=O)[nH]c(=O)n2C`, the cytotoxicity is -25.9%.

Consider `Cc1ccc(-n2nnc3c(=O)n(Cc4cccc(C)c4)cnc32)cc1`, for which the cytotoxicity was 0.4%.

For `CCOC(=O)N1CCN(CC(O)COc2ccccc2C(C)C)CC1` (stereo not drawn), the cytotoxicity was -6%.

As to `O=C(NC1CCCCC1)c1ccc(Cn2cc(Br)cn2)o1`, the cytotoxicity is -6.8%.

As to `CCCCN(CCCC)S(=O)(=O)c1ccc(C(=O)Nc2nnc(COC)o2)cc1`, the cytotoxicity is 75.3% (active).

On to `CCSc1nnc(NC(=O)NC(CC)(C(F)(F)F)C(F)(F)F)s1`, for which the cytotoxicity is 14.7%.

Turning to `COc1ccc2nc(NC(=O)c3ccc4ncsc4c3)sc2c1`, the cytotoxicity was 0.5%.

For `COc1ccc(C)cc1S(=O)(=O)NC1CCCC1`, the cytotoxicity was 8.4%.

For the compound `CCOC(=O)CCn1nc(-c2ccccc2)cc1N`, the cytotoxicity is -7.8%.

Take `CC(C)Cn1c(N)c(C(=O)NCCN2CCOCC2)c2nc3ccccc3nc21`: the cytotoxicity was -16.3%.

As for `Cc1ccc(S(=O)(=O)N(C)c2nonc2C)cc1`, the cytotoxicity is 9.7%.

For `COc1ccc(Nc2nc(N3CCCC3)c3ccccc3n2)cc1`, the cytotoxicity was 27.2%.

As to `Cc1cc(NC(=O)CSc2nnc(Cn3c(=O)sc4ccccc43)n2-c2ccccc2C)no1`, the cytotoxicity is -24.2%.

As for `O=C(Nc1nc2c(s1)CCc1ccccc1-2)c1ccco1`, the cytotoxicity was 15.6%.

`Cc1cc(-c2ccccc2)nc(N2CCN(c3ccccn3)CC2)n1`: the cytotoxicity was 11.2%.

In the case of `CC(C)Cn1c(CN(C)Cc2ccccc2)nc2c1c(=O)n(C)c(=O)n2C`, the cytotoxicity is -6.6%.

With `COC(=O)C1=C(C)N(c2ccc(Cl)c(Cl)c2)C(=O)C1`, the cytotoxicity is 84.2% (active).

With `O=C(CCS(=O)(=O)c1ccccc1)Nc1nc2c(s1)COc1ccccc1-2`, the cytotoxicity is 98.3% (active).

Take `O=C(c1ccc(Cn2cc(Br)cn2)cc1)N1CCN(c2ccccc2)CC1`: the cytotoxicity was 53.1% (active).

In the case of `Cc1cc2c(cc(C(=O)OCC(=O)NCc3cccs3)n2C(C)C)o1`, the cytotoxicity is 57.6% (active).

For the compound `CCc1nnc(NC(=O)c2ccc(S(=O)(=O)N(CC(C)C)CC(C)C)cc2)o1`, the cytotoxicity is 48.8%.

Regarding `O=C1C(c2ccncc2)=C(O)c2ccccc21`, the cytotoxicity was -1.4%.

Take `CCOc1cc(C2c3c(n[nH]c3C)C(=O)N2c2ccc(Br)cc2)ccc1O` (stereo not drawn): the cytotoxicity was 15.4%.

On to `COc1cccc(C(=O)N2CCN(c3ncccn3)CC2)c1`, for which the cytotoxicity is 1.5%.

With `CCOC(=O)c1sc2c(c1C)c(=O)c(C(=O)OCC)cn2CC`, the cytotoxicity was 1.7%.

(Values after PubChem BioAssay AID430 (Sanford-Burnham Center for Chemical Genomics, 2006).)
